Data taken from PubChem BioAssay (NCI).
About 83,000 compounds went through this panel and 20% of them were active in at least one assay; those are over-represented in the sample as a whole.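 Step 1: grow cells in 96-well plates. Step 2: add test compound at a single concentration. Step 3: incubate 48 h. Step 4: record percent growth.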 Unmarked numbers belong to inactive results. The source made the active and inactive calls. The calls were made as follows: active = growth percent below 10; inactive = the rest.

What follows are compounds tested on MDA-MB-468 breast (assay: NCI-60 one-dose screen, 48 h (100 = growth as untreated, 0 = no growth, -100 = all killed)). Conditions: 10 µM unless noted.

| Compound | growth |
| --- | --- |
| COc1cccc(COC(=O)Nc2ccccc2)c1OC | 93.3% |
| O=C(NC1CCN(Cc2ccccc2)CC1)c1cc2nc(-c3ccc(Cl)s3)cc(C(F)(F)F)n2n1 | -66.2% (active) |
| Cn1nc(Nc2ccccc2)c(C(=O)NN)c1N | 100% |
| COc1cc(-c2cc(/C=C/C(=O)c3ccc(F)c(F)c3)[nH]n2)cc(OC)c1OC | 33.8% |
| COc1ccc(/C(=C\c2cc(OC)c(OC)c(OC)c2)C(=O)Nc2nc3ccc(Cl)cc3s2)cc1 | 96.4% |
| Cc1cc(O)ccc1Sc1ccccc1[N+](=O)[O-] | 95.3% |
| C=C(CNCCO)[C@@H]1CC[C@]2(CO)CC[C@]3(C)[C@H](CC[C@@H]4[C@@]5(C)CCC(NCCO)C(C)(C)[C@@H]5CC[C@]43C)[C@@H]12 (some centres not stated) | 51% |
| CC1=C(CCC(C)N(C)Cc2ccc(OCCCN3CCCC3)cc2)C(C)(C)CCC1 (configuration not stated) | -18.6% (active) |
| CN(C)c1ccc(O)c2c1CC1CC3C(N(C)C)C(=O)C(C(N)=O)=C(O)C3(O)C(=O)C1=C2O (configuration not stated) | 36.7% |
| COc1cc2cc(Oc3ccc(NC(=O)Nc4cc(C(F)(F)F)cc(C(F)(F)F)c4)cc3)c(C)nc2cc1OCCN(C)C | 100% |
| C=C(CNCCc1ccc(O)cc1)[C@@H]1CC[C@]2(CO)CC[C@]3(C)[C@H](CC[C@@H]4[C@@]5(C)CCC(=O)C(C)(C)[C@@H]5CC[C@]43C)[C@@H]12 | 8.97% (active) |
| CSc1ccc2c(c1)N(C(=O)/C(C#N)=C/c1c[nH]c3ccccc13)c1ccccc1S2 | 12% |
